Assay results reported in PubChem BioAssay AID1159580 (chemical genetic matrix, 2015).
Values joined by “and” are separate entries in the source; they are usually repeats but may differ in a detail not shown here. Equal values may be shown once. Screen size: about 5,500 compounds; about 2,000 (36%) were called active. Roughly 18% stayed inconclusive and do not appear here. Cut-off read from the data, not from the text of the source: active = normalized growth mostly below about 0.91 (no sharp cut-off); inconclusive = no clear call, values can overlap the other calls; inactive = mostly above about 0.92. The list shows a part of the results.

Test: chemical genetic growth profiling, strain panel (AID 1159580);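 note: tested at 20 µM; growth read once vehicle control cultures reached saturation at 30 °C; 1 = growth at the plate median or of vehicle wells; lower values mean less growth of the strain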
Conditions: S. cerevisiae deletion strains, growth OD

Measured: normalized growth

CON
inactive: locus YAL013W, strain DEP1, stronger effect = lower value 0.992 | locus YAL021C, strain ccr4, stronger effect = lower value 0.994 | locus YAL026C, strain drs2, stronger effect = lower value 1.01 | locus YAL030W, strain snc1, stronger effect = lower value 1.02 | locus YBL061C, strain skt5, stronger effect = lower value 1.01 | locus YBR009C, strain hhf1, stronger effect = lower value 1.01 | locus YBR021W, strain FUR4, stronger effect = lower value 1 | locus YBR023C, strain chs3, stronger effect = lower value 1.01 | locus YBR171W, strain sec66, stronger effect = lower value 0.995 | locus YBR229C, strain ROT2, stronger effect = lower value 1 | locus YBR231C, strain swc5, stronger effect = lower value 1.01 | locus YBR279W, strain paf1, stronger effect = lower value 0.991 | locus YCL011C, strain gbp2, stronger effect = lower value 1.02 | locus YCL016C, strain dcc1, stronger effect = lower value 1.04 | locus YCL029C, strain bik1, stronger effect = lower value 0.976 | locus YCL069W, strain vba3, stronger effect = lower value 0.976 | locus YCR088W, strain abp1, stronger effect = lower value 0.987 | locus YDL005C, strain med2, stronger effect = lower value 0.994 | locus YDL035C, strain GPR1, stronger effect = lower value 0.988 | locus YDL040C, strain nat1, stronger effect = lower value 0.994 | locus YDL074C, strain BRE1, stronger effect = lower value 1.04 | locus YDL101C, strain DUN1, stronger effect = lower value 1.01 | locus YDL134C, strain PPH21, stronger effect = lower value 0.997 | locus YDL185W, strain tfp1, stronger effect = lower value 0.968 | locus YDL192W, strain arf1, stronger effect = lower value 0.986 | locus YDR001C, strain nth1, stronger effect = lower value 0.998 | locus YDR069C, strain doa4, stronger effect = lower value 1.02 | locus YDR101C, strain arx1, stronger effect = lower value 1.02 | locus YDR137W, strain rgp1, stronger effect = lower value 1.03 | locus YDR150W, strain NUM1, stronger effect = lower value 0.993 | locus YDR159W, strain sac3, stronger effect = lower value 0.993 | locus YDR162C, strain NBP2, stronger effect = lower value 0.98 | locus YDR195W, strain ref2 0.993 | locus YDR297W, strain sur2, stronger effect = lower value 1.02 | locus YDR318W, strain mcm21, stronger effect = lower value 0.99 | locus YDR334W, strain swr1, stronger effect = lower value 0.975 | locus YDR335W, strain msn5, stronger effect = lower value 1.02 | locus YDR388W, stronger effect = lower value 1.01 | locus YDR392W, strain spt3, stronger effect = lower value 1.12 | locus YDR502C, strain sam2, stronger effect = lower value 0.999 | locus YEL003W, strain gim4, stronger effect = lower value 0.993 | locus YEL037C, strain rad23, stronger effect = lower value 0.984 | locus YEL061C, strain CIN8 (second series), stronger effect = lower value 0.99 | locus YEL061C, strain CIN8, stronger effect = lower value 0.997 | locus YER015W, strain faa2, stronger effect = lower value 1.01 | locus YER016W, strain bim1, stronger effect = lower value 1.02 | locus YER110C, stronger effect = lower value 0.981 | locus YER111C, strain swi4, stronger effect = lower value 1.01 | locus YER155C, strain BEM2 (second series), stronger effect = lower value 1.05 | locus YER155C, strain BEM2, stronger effect = lower value 0.991 | locus YER167W, strain BCK2, stronger effect = lower value 0.997 | locus YFR010W, strain ubp6, stronger effect = lower value 0.976 | locus YGL078C, strain dbp3, stronger effect = lower value 0.984 | locus YGL086W, strain mad1, stronger effect = lower value 1.02 | locus YGL167C, strain pmr1, stronger effect = lower value 0.993 | locus YGL173C, strain kem1, stronger effect = lower value 0.998 | locus YGL227W, strain vid30, stronger effect = lower value 0.995 | locus YGL240W, strain doc1, stronger effect = lower value 0.994 | locus YGL248W, strain PDE1, stronger effect = lower value 1.02 | locus YGL253W, strain hxk2, stronger effect = lower value 1.01 | locus YGR135W, strain pre9, stronger effect = lower value 0.982 | locus YGR229C, strain SMI1, stronger effect = lower value 1.01 | locus YGR252W, strain gcn5, stronger effect = lower value 1.03 | locus YHR013C, strain ard1, stronger effect = lower value 1.03 | locus YHR027C, strain rpn1, stronger effect = lower value 1.02 | locus YHR030C, strain SLT2, stronger effect = lower value 0.989 and 0.974 | locus YHR079C, strain IRE1 (second series), stronger effect = lower value 0.98 | locus YHR079C, strain IRE1, stronger effect = lower value 0.987 | locus YHR094C, strain hxt1, stronger effect = lower value 1 | locus YHR129C, strain ARP1, stronger effect = lower value 0.997 | locus YHR142W, strain chs7, stronger effect = lower value 1.01 | locus YHR200W, strain rpn10, stronger effect = lower value 0.969 | locus YIL066C, strain RNR3, stronger effect = lower value 1.02 | locus YIL073C, strain SPO22, stronger effect = lower value 0.941 | locus YIL125W, strain kgd1, stronger effect = lower value 0.999 | locus YIR030C, strain dcg1, stronger effect = lower value 0.993 | locus YJL092W, strain hpr5, stronger effect = lower value 0.998 | locus YJL095W, strain BCK1 (second series), stronger effect = lower value 1.02 | locus YJL095W, strain BCK1, stronger effect = lower value 1.06 and 0.986 | locus YJL115W, strain asf1, stronger effect = lower value 0.989 | locus YJL129C, strain trk1, stronger effect = lower value 1.02 | locus YJL134W, strain LCB3, stronger effect = lower value 0.99 | locus YJL154C, strain vps35, stronger effect = lower value 0.981 | locus YJL164C, strain tpk1, stronger effect = lower value 0.996 | locus YJL166W, strain qcr8, stronger effect = lower value 0.981 | locus YJL168C, strain set2, stronger effect = lower value 0.996 | locus YJL187C, strain SWE1 (second series), stronger effect = lower value 1.01 | locus YJR043C, strain POL32, stronger effect = lower value 1.01 | locus YJR066W, strain TOR1, stronger effect = lower value 0.92
